In PubChem BioAssay (EPA / NIEHS):
Records with an inconclusive call do not appear. The source made the active and inactive calls. The calls were made as follows, unless noted: active = hit-call score of the fitted dose curve at least 0.9, where 1 is the maximum; inconclusive = response in the unintended direction; inactive = score below 0.9.

Columns and labels:
[1] = Tanguay_ZF_120hpf_JAW_legacy: (Legacy) Oregon State University Tanguay Lab 120 Hour Post-fertilization zebrafish Assay for Jaw Malformation (AID 2283638)
How it was run: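 Wild-type 5D embryos, chorion removed at 4 hpf, dosed singly from 6 hpf; 28C static, sealed, foil-covered, to 120 hpf. Endpoint: jaw defect yes/no (brightfield); mortality excludes scoring.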

[2] = Tanguay_ZF_120hpf_OTIC_legacy: (Legacy) Oregon State University Tanguay Lab 120 Hour Post-fertilization zebrafish Assay for Otic Vesicle Malformation (AID 2283639)
How it was run: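 Brightfield scoring at 120 hpf, binary present/absent; DMSO negative control, 5uM trimethyltin chloride positive control. Static exposure at 28C, final DMSO 0.64% (vol/vol). Dead embryos not scored for malformation.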

[3] = Tanguay_ZF_120hpf_PE_legacy: (Legacy) Oregon State University Tanguay Lab 120 Hour Post-fertilization zebrafish Assay for Pericardial Edema (AID 2283640)
How it was run: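 Zebrafish larvae are exposed from early development to 120 hpf at 28C, with 0.64% DMSO final. Each surviving larva receives a yes/no pericardial edema call by brightfield imaging, analysed relative to the DMSO baseline.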

[4] = Tanguay_ZF_120hpf_BRAI_legacy: (Legacy) Oregon State University Tanguay Lab 120 Hour Post-fertilization zebrafish Assay for Brain Malformation (AID 2283641)
How it was run: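 Static exposure of staged wild-type embryos until 120 hpf, kept at 28C with light excluded and final DMSO of 0.64% (vol/vol). Presence or absence of brain malformation was noted under brightfield; mortality precluded scoring.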

[5] = Tanguay_ZF_120hpf_SOMI_legacy: (Legacy) Oregon State University Tanguay Lab 120 Hour Post-fertilization zebrafish Assay for Somite Malformation (AID 2283647)
How it was run: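 Somitogenesis defects are recorded as binary calls in whole larvae at 120 hpf after continuous static chemical exposure starting at 6 hpf in dechorionated 5D embryos. DMSO serves as negative control and baseline.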

[6] = Tanguay_ZF_120hpf_PFIN_legacy: (Legacy) Oregon State University Tanguay Lab 120 Hour Post-fertilization zebrafish Assay for Pectoral Fin Malformation (AID 2283648);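 also: each larva judged yes or no for fin defect by brightfield with dead larvae skipped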
How it was run: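 Binary pectoral fin malformation call at 120 hpf by brightfield microscopy; 5D wild-type zebrafish, chorion removed at 4 hpf, one embryo per well from 6 hpf, static exposure at 28C; DMSO (0.64% final) as baseline.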

[7] = Tanguay_ZF_120hpf_CFIN_legacy: (Legacy) Oregon State University Tanguay Lab 120 Hour Post-fertilization zebrafish Assay for Caudal Fin Malformation (AID 2283649)
How it was run: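 Single dechorionated 5D wild-type embryos are dosed at 6 hpf (final DMSO 0.64%) and held statically at 28C. Caudal fin malformation is recorded as present or absent at 120 hpf under brightfield, excluding dead embryos.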

[8] = Tanguay_ZF_120hpf_PIG_legacy: (Legacy) Oregon State University Tanguay Lab 120 Hour Post-fertilization zebrafish Assay for Pigmentation Malformation (AID 2283650);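 also: dechorionated Tropical 5D zebrafish embryos exposed singly from 6 to 120 hpf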
How it was run: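 Brightfield scoring of pigmentation malformation at 120 hpf, recorded as binary present/absent per larva. Exposure: dechorionated 5D wild-type embryos, one per well, static from 6 hpf at 28C, final DMSO 0.64% (vol/vol). Dead embryos not scored.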

[9] = Tanguay_ZF_120hpf_CIRC_legacy: (Legacy) Oregon State University Tanguay Lab 120 Hour Post-fertilization zebrafish Assay for Circulatory Malformation (AID 2283651)
How it was run: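 Static exposure, 6–120 hpf, 28C, sealed and dark; one dechorionated 5D embryo/well; DMSO 0.64% v/v final. Binary circulation endpoint by brightfield; dead embryos not scored.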

[10] = Tanguay_ZF_120hpf_SWIM_legacy: (Legacy) Oregon State University Tanguay Lab 120 Hour Post-fertilization zebrafish Assay for Swim Bladder Malformation (AID 2283654);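 also: swim bladder malformation in each larva scored yes or no under brightfield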
How it was run: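 Tropical 5D embryos dechorionated at 4 hpf; 1 embryo/well from 6 hpf; static, sealed, dark exposure at 28C until 120 hpf; final DMSO 0.64%; 5uM trimethyltin chloride positive control; swim bladder defect recorded yes/no; dead embryos not scored.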

[11] = Tanguay_ZF_120hpf_NC_legacy: (Legacy) Oregon State University Tanguay Lab 120 Hour Post-fertilization zebrafish Assay for Notochord and Tail Malformation (AID 2283656)
How it was run: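 Binary notochord-distortion calls, made by brightfield inspection, form the read-out; activity is fitted in the positive direction against DMSO. Exposure ran statically from 6 to 120 hpf at 28C with 0.64% DMSO.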

[12] = read-out: solute carrier (SLC22A6), SLC22A6 (gene 9356); assay: LTEA_HepaRG_SLC22A6: Life Technologies and Expression Analysis (LTEA) Assay for solute carrier (SLC22A6) using HepaRG (AID 2283653; active = hit-call score of the fitted dose curve at least 0.9, where 1 is the maximum; inactive = score below 0.9); conditions: mRNA level, 48 h; actives raise or lower the signal
How it was run: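 Gene-expression endpoint in HepaRG hepatic cells: duplicate 8-point concentration-response, highest 100 uM, 48 h treatment in serum-free medium with 0.5% DMSO. SLC22A6 expression measured by qRT-PCR, normalised to ACTB/GAPDH/POLR2A.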

[13] = Tanguay_ZF_120hpf_TRUN_legacy: (Legacy) Oregon State University Tanguay Lab 120 Hour Post-fertilization zebrafish Assay for Truncated Body (AID 2283655)
How it was run: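 Single dechorionated zebrafish embryos received test chemical from 6 hpf in 0.64% DMSO, kept at 28C. At 120 hpf, brightfield inspection noted any truncated body.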

[14] = read-out: solute carrier (SLC10A1), SLC10A1 (gene 6554); assay: LTEA_HepaRG_SLC10A1: Life Technologies and Expression Analysis (LTEA) Assay for solute carrier (SLC10A1) using HepaRG (AID 2283657; active = hit-call score of the fitted dose curve at least 0.9, where 1 is the maximum; inactive = score below 0.9); conditions: mRNA level, 48 h; actives raise or lower the signal
How it was run: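 HepaRG, 48 h exposure, 8-pt half-log curve from 100 uM in 0.5% DMSO, duplicates. Read-out: TaqMan qRT-PCR of SLC10A1 mRNA, normalized to three housekeeping genes. Gain/loss fit vs DMSO baseline.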

[15] = read-out: matrix metalloproteinase-1 (MMP1), MMP1 (gene 4312); assay: LTEA_HepaRG_MMP1: Life Technologies and Expression Analysis (LTEA) Assay for matrix metalloproteinase-1 (MMP1) using HepaRG (AID 2283658; active = hit-call score of the fitted dose curve at least 0.9, where 1 is the maximum; inactive = score below 0.9); conditions: mRNA level, 48 h; actives raise or lower the signal
How it was run: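 In this screen, human liver HepaRG cultures receive each chemical in duplicate for 48 h (top 100 uM, 0.5% DMSO). MMP1 expression is then quantified by TaqMan qRT-PCR with ACTB/GAPDH/POLR2A normalization.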

[16] = Tanguay_ZF_120hpf_TR_legacy: (Legacy) Oregon State University Tanguay Lab 120 Hour Post-fertilization zebrafish Assay for Touch Response (AID 2283667)
How it was run: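 Binary touch-response call at 120 hpf, analysed as gain of signal versus DMSO baseline. Wild-type 5D larvae, static exposure at 28C, 0.64% DMSO final; 5uM trimethyltin chloride as positive control.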

[17] = read-out: Cytochrome P450 (CYP24A1_1), CYP24A1 (gene 1591); assay: LTEA_HepaRG_CYP24A1_1: Life Technologies and Expression Analysis (LTEA) Assay for Cytochrome P450 (CYP24A1_1) using HepaRG (AID 2283671; active = hit-call score of the fitted dose curve at least 0.9, where 1 is the maximum; inactive = score below 0.9); conditions: mRNA level, 48 h; actives raise or lower the signal
How it was run: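 Readout is CYP24A1 transcript level by qRT-PCR, normalized to three housekeeping genes, with gain or loss of signal fitted against 0.5% DMSO. Human HepaRG cells received compound for 48 h at up to 100 uM.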

[18] = test system: Thyroperoxidase (TPO), gene 54314; assay: CCTE_Simmons_AUR_rTPO: CCTE's Amplex UltraRed Assay for Thyroperoxidase (TPO) Inhibition, Simmons Lab (AID 2283662);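 also: potency for loss of signal meaning inhibition of peroxidase activity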
How it was run: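 Rat thyroid microsomes (5 ug protein) were incubated with test compound (8 concentrations, 5 nM–87.5 uM final, 0.5% DMSO), 25 uM Amplex UltraRed and 300 uM H2O2 in 200 mM phosphate buffer for 30 min at 37C in the dark; fluorescence read at 544/590 nm.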

[19] = CCTE_Simmons_CellTiterGLO_HEK293T: Viability Assessment in CCTE's Assays for Thyroperoxidase (TPO) Inhibition, Simmons Lab (AID 2283665);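 also: cells exposed to compound for 24 h before readout; actives reduce ATP signal below DMSO vehicle meaning cytotoxicity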
How it was run: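 Luminescent ATP readout (CellTiter-Glo, 20 min at room temperature) after 24 hr exposure of HEK293T cells to 5 nM–87.5 uM final compound; signal loss relative to DMSO vehicle indicated cytotoxicity; dichlone titrated as positive control.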

SMILES | outcome [1] | outcome [2] | outcome [3] | outcome [4] | outcome [5] | outcome [6] | outcome [7] | outcome [8] | outcome [9] | outcome [10] | outcome [11] | outcome [12] | outcome [13] | outcome [14] | outcome [15] | outcome [16] | outcome [17] | AC50 [18] | AC50 [19]
CC(=O)OCC(COC(C)=O)OC(C)=O | inactive | inactive | inactive | inactive | inactive | inactive | inactive | inactive | inactive | inactive | inactive |  |  |  |  |  |  |  | 
CCCCCCCCCC[N+](C)(C)[O-] | inactive | inactive | inactive | inactive | inactive | inactive | inactive | inactive | inactive | inactive | inactive | inactive | inactive | inactive | inactive | inactive | inactive |  | 
O=C1NC(=O)C(c2ccccc2)(c2ccccc2)N1 | inactive | inactive | inactive | inactive | inactive | inactive | inactive | inactive | inactive | inactive | inactive |  | inactive |  |  | inactive |  |  | 
O=C(Oc1ccccc1)c1cccc(C(=O)Oc2ccccc2)c1 | inactive | inactive | inactive | inactive | inactive | inactive | inactive | inactive | inactive | inactive | inactive |  | inactive |  |  | inactive |  |  | 
CCCC[C@H]1CN(CC2CCOCC2)C(=O)OC12CCN(C1(C)CCN(C(=O)c3c(C)ncnc3C)CC1)CC2 | inactive | inactive | inactive | inactive | inactive | inactive | inactive | inactive | inactive | inactive | inactive |  | inactive |  |  | inactive |  |  | 
O=C(N[C@@H](c1ccccc1)[C@@H]1CCCCN1)c1cccc(C(F)(F)F)c1Cl | inactive | inactive | inactive | inactive | inactive | inactive | inactive | inactive | inactive |  | inactive |  | inactive |  |  | inactive |  |  | 
Cc1ccc(C(C)(C)C)c(O)c1 | inactive | inactive | inactive | inactive | inactive | inactive | inactive | inactive | inactive | inactive |  |  | inactive |  |  | inactive |  | 30 µM (active) | 22.3 µM (active)
